Bioassay records (PubChem)
The list is not random: actives were taken first. Their share in the collection is about 9.4%.
SMN2 splice up = SMN2 splice variant enhancement | HEK293 SMN2-luciferase splicing reporter, luminescence, 30-36 h | Potency, µM (top dose mostly 46.1 µM), actives largely listed as activators | 210,000 tested, 2.8% active | AID 1458; further: nearly all actives have a fitted effect of over 55% in size
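HEK293 cells carry an SMN2 minigene-luciferase reporter in which exon 7 inclusion puts luciferase in frame. Cells were seeded at 2000 cells/well, attached for 10-12 hours, then exposed to compounds for 30-36 hours at 37C before ONE-Glo luminescence.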
ELG1 genotoxic = genotoxicity induction in ELG1-luciferase HEK293T cells; HEK293T ELG1-luciferase reporter, luminescence, 16 h; Potency, µM (series often up to 46 µM), actives largely listed as activators; AID 504466; 330,000 tested, 1.3% active; further: nearly all actives have a fitted effect of over 60% in size
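After overnight (16 hr) compound treatment at 37 °C, ELG1-luciferase HEK293T cells were lysed with ONE-Glo; luminescence quantified 30 min later at room temperature.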
Rab9 prom act = activators of Rab9 promoter; Potency, µM (top dose mostly 9.22 µM), hits mostly activators; 320,000 tested, 2.8% active; Huh7 Rab9 promoter-luciferase reporter, luminescence, 24 h; further: nearly all actives have a fitted effect of over 60% in size
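Promoter activation is measured as luciferase luminescence in Huh7 cells stably transfected with a Rab9 promoter–luciferase construct, following 24 h compound exposure at 37 °C and 10 min reagent incubation at ambient temperature.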
ELG1 DNA repair = inhibitors of ELG1-dependent DNA repair in HEK293T cells; Potency, µM (highest dose often 46.1 µM), usual class: inhibitors; 330,000 tested, 2.3% active; AID 504467; HEK293T ELG1-luciferase reporter, luminescence, 16 h; DNA damage induced by 5-fluorouridine; further: nearly all actives have a fitted effect of over 55% in size
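Step one: seed 2,000 cells per well. Step two: pin-transfer compound or DMSO alongside 5-fluorouridine. Step three: incubate 16 hr, 37 °C, 5% CO2. Step four: add ONE-Glo, wait 30 min, read luminescence.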
FLuc modulator = firefly luciferase modulation, counter-screen for miR-21 project; purified FLuc, Km substrates, luminescence inhibition; 360,000 tested, 6.9% active; AID 588342; P08659; Potency, µM (highest dose often 57.5 µM), usual class: inhibitors; further: nearly all actives have a fitted effect of over 55% in size
Target sequence (P08659 whole entry, looked up): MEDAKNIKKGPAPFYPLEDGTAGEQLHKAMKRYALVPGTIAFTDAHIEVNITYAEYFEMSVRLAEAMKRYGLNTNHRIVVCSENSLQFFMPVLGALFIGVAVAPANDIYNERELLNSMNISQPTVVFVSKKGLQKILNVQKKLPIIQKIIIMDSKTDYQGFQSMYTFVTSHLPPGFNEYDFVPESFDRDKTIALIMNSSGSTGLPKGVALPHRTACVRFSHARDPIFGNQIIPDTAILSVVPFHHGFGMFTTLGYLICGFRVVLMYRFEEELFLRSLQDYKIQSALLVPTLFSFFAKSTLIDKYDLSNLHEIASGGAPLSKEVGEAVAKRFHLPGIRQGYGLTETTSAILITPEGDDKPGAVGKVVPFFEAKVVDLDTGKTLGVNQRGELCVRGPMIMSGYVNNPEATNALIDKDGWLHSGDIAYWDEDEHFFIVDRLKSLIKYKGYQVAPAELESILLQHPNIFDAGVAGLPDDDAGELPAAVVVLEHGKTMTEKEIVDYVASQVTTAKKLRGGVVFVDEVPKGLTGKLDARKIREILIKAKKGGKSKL
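Purified P. pyralis luciferase (10nM final) with 10uM D-luciferin and 10uM ATP (Km levels) in 50mM Tris acetate pH 7.5, 10mM Mg acetate, 0.01% Tween-20, 0.05% BSA; qHTS 6-point titration, ~60 µM downward; luminescence read.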
NPC1 promoter act = activators of NPC1 promoter; Huh7 NPC1 promoter luciferase reporter, 24 h; 320,000 tested, 2.4% active; AID 485313; Potency, µM (series often up to 9.22 µM), most hits filed as activators; further: nearly all actives have a fitted effect of over 60% in size
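Quantitative HTS used a cell-based reporter: Huh7 cells stably bearing the NPC1 promoter upstream of luciferase were treated with compounds for 24 h, and promoter activation was read as luminescence.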
Large screens that a line does not name were inactive. The call rests on the fitted dose curve; in most records, active means well fitted curve in the direction sought with a large enough effect; inconclusive means small, poorly fitted or top-dose-only effect, or another doubt; inactive means no such curve, though single readings can be large; an effect the other way counts as inactive or inconclusive.

CCOC(=O)CCN(c1ccccc1)S(=O)(=O)c1cc(-c2cc(C)no2)ccc1C	none (no result: SMN2 splice up, ELG1 genotoxic, Rab9 prom act, ELG1 DNA repair, NPC1 promoter act)
O=C(Nc1ccc2ncccc2c1)Nc1ccc2ncccc2c1	ELG1 DNA repair inconclusive, FLuc modulator 6.7µM, NPC1 promoter act inconclusive
COc1cc(CNc2ccc(CNc3ncn[nH]3)cc2)cc(Cl)c1OCc1ccccc1	ELG1 DNA repair inconclusive (no result: SMN2 splice up)
O=C1CN(C(=O)COc2ccc(Cl)cc2Cl)C(c2ccc(F)cc2)c2cc(F)ccc2N1 (centres undefined)	none (no result: ELG1 genotoxic, Rab9 prom act, ELG1 DNA repair, NPC1 promoter act)
CCCc1nn2cc(-c3ccc(C)c(C)c3)nc2s1	SMN2 splice up 1.3µM, FLuc modulator 0.19µM (no result: ELG1 genotoxic, Rab9 prom act, ELG1 DNA repair, NPC1 promoter act)
CN(c1ccccc1)S(=O)(=O)c1cccc(NC(=O)c2ccc(Cl)c([N+](=O)[O-])c2)c1	ELG1 DNA repair 20.6µM (no result: SMN2 splice up, Rab9 prom act, FLuc modulator, NPC1 promoter act)
O=C(NCc1ccco1)c1cnc2sccn2c1=O	none
COC(=O)c1sc(-c2ccc(Cl)cc2)cc1NC(=O)c1ccccc1C(=O)O	FLuc modulator 21µM (no result: SMN2 splice up)
O=C(Nc1ccc(-c2nc3cc(Cl)ccc3o2)cc1)C1CCCO1 (centres undefined)	SMN2 splice up 2.8µM, ELG1 genotoxic 18µM, Rab9 prom act 0.5µM, ELG1 DNA repair inconclusive, FLuc modulator 1.2µM, NPC1 promoter act 0.79µM
O=C(NC(=S)Nc1ccccc1Br)c1ccco1	ELG1 genotoxic inconclusive, Rab9 prom act inconclusive, ELG1 DNA repair inconclusive, FLuc modulator 11µM, NPC1 promoter act inconclusive (no result: SMN2 splice up)
CCOC(=O)c1sc2nc(CC(=O)OC)nc(NCc3ccc(Cl)cc3)c2c1C	ELG1 DNA repair 5.8µM
CCOc1ccccc1CNS(=O)(=O)c1ccc2[nH]c(=O)ccc2c1	none (no result: SMN2 splice up, ELG1 genotoxic, Rab9 prom act, ELG1 DNA repair, NPC1 promoter act)
CN(c1cccc(NC(=O)c2ccc(N(C)S(=O)(=O)c3ccccc3)cc2)c1)S(C)(=O)=O	ELG1 DNA repair 16.4µM
CC(C)C(=O)NC1CC(=O)N(c2ccc3c(c2)OCCO3)C1 (centres undefined)	none (no result: SMN2 splice up, ELG1 genotoxic, Rab9 prom act, ELG1 DNA repair, NPC1 promoter act)
O=C(Nc1cccc(S(=O)(=O)N2CCOCC2)c1)c1ccc(Cl)nc1	ELG1 DNA repair inconclusive (no result: SMN2 splice up, Rab9 prom act, FLuc modulator, NPC1 promoter act)
Oc1ccc(Cn2c(-c3ccc(O)cc3)nc3ccccc32)cc1	none (no result: ELG1 genotoxic, Rab9 prom act, ELG1 DNA repair, FLuc modulator, NPC1 promoter act)
Cc1ccccc1/C=C1\CCCc2ccccc2C1=O	SMN2 splice up 10µM, ELG1 genotoxic inconclusive, Rab9 prom act 0.89µM, ELG1 DNA repair inconclusive, FLuc modulator 2.4µM, NPC1 promoter act 4µM
NC(=O)c1ccc(NC(=O)C2CCN(S(=O)(=O)Cc3ccccc3)CC2)cc1	none (no result: SMN2 splice up, ELG1 genotoxic, Rab9 prom act, ELG1 DNA repair, NPC1 promoter act)
CCc1ccccc1NC(=O)CN1C(=O)C2CCCN2c2ccc(S(=O)(=O)N(CC)CC)cc21 (centres undefined)	none (no result: SMN2 splice up, ELG1 genotoxic, Rab9 prom act, ELG1 DNA repair, NPC1 promoter act)
CC(=O)N1CCC(N(C(=O)Nc2ccc(C)c(F)c2)C(C)C)CC1	none (no result: SMN2 splice up, ELG1 genotoxic, Rab9 prom act, ELG1 DNA repair, NPC1 promoter act)
N.N.O=C(O)C1(C(=O)O)CCC1.[Pt+2]	none (no result: SMN2 splice up, ELG1 genotoxic, ELG1 DNA repair, FLuc modulator)
CCOC(=O)C1=C(C)NC(C)=C(C(=O)OCC)C1C(=O)OCC(=O)NCc1ccccc1	ELG1 DNA repair inconclusive (no result: SMN2 splice up, Rab9 prom act, FLuc modulator, NPC1 promoter act)
Cc1ccc(OCc2nc(-c3ccccn3)n[nH]2)cc1	SMN2 splice up inconclusive, Rab9 prom act inconclusive, ELG1 DNA repair inconclusive, FLuc modulator 24µM, NPC1 promoter act inconclusive
Nc1nc2c(c(=O)[nH]1)CN(CCCN1CCOCC1)CN2	none (no result: ELG1 genotoxic, Rab9 prom act, ELG1 DNA repair, FLuc modulator, NPC1 promoter act)
O=C(CSc1cnc2ccccc2n1)c1ccc(F)cc1	SMN2 splice up 11.2µM, ELG1 genotoxic inconclusive, Rab9 prom act 3.16µM, ELG1 DNA repair inconclusive, FLuc modulator 4.78µM, NPC1 promoter act 3.16µM
CCOC(=O)c1sc2nc(C)nc(NCc3ccccc3)c2c1C	ELG1 DNA repair 23µM (no result: SMN2 splice up)
Cc1ccc(Nc2ncnc3nc[nH]c23)cc1Cl	SMN2 splice up inconclusive, ELG1 genotoxic 5.8µM, Rab9 prom act 3.2µM, ELG1 DNA repair inconclusive, FLuc modulator inconclusive, NPC1 promoter act 3.5µM
COc1ccc(N(C(=O)c2ccccc2F)S(=O)(=O)c2ccc3c(c2)n(C)c(=O)n3C)cc1	none (no result: ELG1 genotoxic, Rab9 prom act, ELG1 DNA repair, NPC1 promoter act)
COc1ccc(NC(=O)CCC(=O)Nc2ccc3nc(N4CCOCC4)cc(C)c3c2)c(OC)c1	ELG1 genotoxic inconclusive, Rab9 prom act 2.51µM, ELG1 DNA repair inconclusive, FLuc modulator 2.69µM, NPC1 promoter act inconclusive (no result: SMN2 splice up)
CC(CCO)Nc1nc2c(c(=O)n(C)c(=O)n2C)n1Cc1ccc(Br)cc1 (centres undefined)	none (no result: ELG1 genotoxic, Rab9 prom act, ELG1 DNA repair, NPC1 promoter act)
O=C(/C=C/c1ccc2ccccc2n1)c1cc(Cl)ccc1O	ELG1 DNA repair inconclusive, FLuc modulator 4.78µM (no result: SMN2 splice up)
COc1ccc(-c2cn3nc(SCC(=O)Nc4cc(C)cc(C)c4)ccc3n2)cc1	FLuc modulator 3.8µM (no result: SMN2 splice up, ELG1 genotoxic, Rab9 prom act, ELG1 DNA repair, NPC1 promoter act)
CC/C(=C(\c1ccccc1)c1ccc(OCCN(C)C)cc1)c1ccc(O)cc1	none (no result: ELG1 genotoxic, Rab9 prom act, ELG1 DNA repair, FLuc modulator, NPC1 promoter act)
O=C(O)CSCCc1ccccc1	none (no result: ELG1 genotoxic, Rab9 prom act, ELG1 DNA repair, FLuc modulator, NPC1 promoter act)
Cc1cccc(OCc2nc(-c3ccccn3)n[nH]2)c1	none (no result: ELG1 genotoxic, Rab9 prom act, ELG1 DNA repair, NPC1 promoter act)
CCC(=O)Nc1ccc(-c2csc(NNC(C)=O)n2)cc1	none
COc1cccc(N/C=C/c2onc(C)c2[N+](=O)[O-])c1	SMN2 splice up inconclusive, ELG1 genotoxic inconclusive, Rab9 prom act 2.51µM, ELG1 DNA repair inconclusive, NPC1 promoter act inconclusive
O=C(O)c1ccc(Cl)c(S(=O)(=O)Nc2ccccc2C(=O)Nc2ccc(Cl)cc2)c1	FLuc modulator 27µM (no result: SMN2 splice up)
CCOc1cc(CNc2ncnc3nc[nH]c23)ccc1OC	none
CC(C)(C)OC(=O)N1CCC(c2c(C(=O)NCc3ccco3)cnn2-c2ccc(F)cc2)CC1	none (no result: SMN2 splice up, ELG1 genotoxic, Rab9 prom act, ELG1 DNA repair, NPC1 promoter act)
O=C(Nc1ccc2ncccc2c1)c1ccccc1Br	ELG1 genotoxic 6.5µM, Rab9 prom act 2.8µM, ELG1 DNA repair inconclusive, FLuc modulator 12µM, NPC1 promoter act inconclusive (no result: SMN2 splice up)
